# Source: PubChem BioAssay
# Only some compounds are listed: those with a hit (about 0.93% of all), similar ones and a draw of the others.
# LAP4 TOR yeast: modulators of TOR pathway LAP4-GFP in S. cerevisiae; GFP response vs DMSO, % at 10 µM; S. cerevisiae LAP4-GFP multiplex, flow cytometry GFP, 3 h; median GFP as percent of DMSO wells; hit rate 0.34% among 320,000; AID 2023;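 active = GFP response vs DMSO above a set limit, about the screen mean plus 3 SD, cut at about 150% in these data; inconclusive = under 70 cell events counted for the yeast strain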
# AGP1-GFP MLPCN: yeast TOR pathway AGP1-GFP modulation; S. cerevisiae AGP1-GFP multiplex flow cytometry, 3 h; GFP as percent of DMSO wells; GFP response vs DMSO, % at 10 µM; hit rate 0.02% among 320,000; AID 2066;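 active = GFP response relative to DMSO above a set limit, near screen average plus 3 SD, cut at about 150% in these data; inconclusive = fewer than 70 cells counted for the yeast strain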;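 also: median GFP channel fluorescence of the gated AGP1 strain per well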
# MEP2-GFP yeast: alters MEP2-GFP fluorescence in TOR pathway yeast screen; S. cerevisiae MEP2-GFP strain, flow cytometry GFP, 3 h; 100% = DMSO control level; GFP response vs DMSO, % at 10 µM; hit rate 0.51% among 330,000; AID 2016;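 active = GFP response versus DMSO above a set limit, roughly screen mean plus 3 SD, cut at about 180% in these data; inconclusive = fewer than 70 cells counted for a yeast strain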;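 also: median GFP fluorescence of the barcode-gated MEP2-GFP cells per well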
# RPL19A-GFP yeast: alters RPL19A-GFP fluorescence in TOR pathway yeast screen | S. cerevisiae RPL19A-GFP strain, flow cytometry, 3 h; active compounds read low | percent response vs DMSO, % at 10 µM | hit rate 0.3% among 330,000;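 active = percent response vs DMSO below 50%; inconclusive = fewer than 70 events counted for the yeast strain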;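 also: median channel GFP fluorescence of the barcoded RPL19A-GFP strain; lower means less RPL19A-GFP as with rapamycin TOR inhibition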
# CIT2 TOR yeast: modulators of TOR pathway CIT2-GFP in S. cerevisiae. S. cerevisiae CIT2-GFP strain, flow cytometry, 3 h; 100 means same as DMSO wells. hit rate 0.065% among 320,000. GFP response vs DMSO, % at 10 µM;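 active = GFP response relative to DMSO above a set limit, near the screen mean plus 3 SD, cut at about 150% in these data; inconclusive = Fewer than 70 cells measured for a yeast strain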;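 also: ratio of well median GFP fluorescence to mean of DMSO wells on the plate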
# A number is an active result; – = inactive; ? = inconclusive; · = no result given; [ ] = remark or other dose.
SMILES,LAP4 TOR yeast,AGP1-GFP MLPCN,MEP2-GFP yeast,RPL19A-GFP yeast,CIT2 TOR yeast
O=C(CN1C(=O)c2ccccc2S1(=O)=O)NCCc1ccc(F)cc1,–,–,–,–,–
COc1ccccc1CNC(=O)CN(C)S(=O)(=O)c1ccc(Br)s1,?,?,?,21.3[may fluoresce violet],?
CC(=O)N/C(=C/c1ccc2c(c1)OCO2)C(=O)NCC(=O)O,–,–,–,–,–
O=C(/C=C/c1c(F)cccc1Cl)c1ccc(O)cc1,249.0,–,–,–,–
CC(=O)c1c(C)[nH]c(C(=O)NCc2ccccc2Cl)c1C,–,–,–,–,–
CCOc1ccc(N(CC)C(=O)CCS(=O)(=O)c2cccc3nonc23)cc1,–,–,–,–,–
COc1ccc(C2=NN(c3ccccc3)C(c3ccc(OC)c(OC)c3)C2)cc1 (stereo unspecified),–,–,183[may fluoresce violet],–,?
COC(=O)c1[nH]c2ccc(C)cc2c1NC(=O)CN1CCN(Cc2ccccc2)CC1,–,–,–,–,–
Cc1ccc(/C=C/C(=O)c2ccccc2)cc1,–,–,–,–,–
Cn1c(NCc2cccc(Br)c2)nc2ccccc21,–,–,–,–,–
CCCc1c(C)c2c(C)[nH]nc2oc1=O,–,·,–,–,–
CC(=O)Oc1ccc2c(=O)c(/C=N/c3cc(=O)[nH]c(=S)[nH]3)coc2c1,–,–,903[may fluoresce violet],46[may fluoresce violet],?
C=CCn1c(=N)c(C(=O)OCC)cc2c(=O)n3cccc(C)c3nc21,–,·,243.9[may fluoresce violet],16.1[may fluoresce violet],?
COc1cc(OC)cc(C(=O)NCc2cccnc2)c1,–,–,–,–,–
CC(=O)N1CCOc2ccc(S(=O)(=O)NCC3CCC(C(=O)NCCC(C)C)CC3)cc21 (stereo unspecified),–,–,–,–,–
COc1ccc(CCNc2ncnc3c2oc2ccccc23)cc1OC,–,–,–,–,–
Cc1nnc(SCc2ccc(F)cc2Cl)s1,–,?,180.8[may fluoresce violet],19.1[may fluoresce violet],?
O=C(CSc1nc2ccccc2o1)Nc1nc2ccc(Br)cc2s1,–,–,214[may fluoresce violet],–,?
O=C(O)CSc1nc2ccccc2n1Cc1ccccc1,–,–,352.2[may fluoresce violet],–,?
O=C1C(=O)N(Cc2ccco2)C(c2cccc(Cl)c2)/C1=C(\O)c1ccc2c(c1)OCCO2 (stereo unspecified),–,–,–,–,–
COc1ccc(CCNc2nc(C)nc3c2oc2ccccc23)cc1OC,–,·,200[may fluoresce violet],42[may fluoresce violet],?
CCN(CC)CCC(=O)N1c2ccccc2CCc2ccc(NC(=O)OC(C)C)cc21,–,–,–,–,–
CCCn1cc(S(=O)(=O)CC(=O)Nc2ccc(OC)cc2OC)c2ccccc21,–,–,–,–,–
Cc1c(Br)c(=O)oc2c(Br)c(O)ccc12,–,–,–,–,–
Oc1c(CN2CCOCC2)cc(COCc2ccccc2)c2cccnc12,–,–,–,–,–
SMILES,LAP4 TOR yeast,AGP1-GFP MLPCN,MEP2-GFP yeast,RPL19A-GFP yeast,CIT2 TOR yeast
O=C(c1ccccc1[N+](=O)[O-])n1cnc2ccccc21,–,–,–,–,157
O=C(O)C1C2C=CC3(CN(CC(O)COc4ccccc4)C(=O)C13)O2 (stereo unspecified),–,–,–,–,–
O=C(NCc1ccncc1)C12CC3CC(CC(Cl)(C3)C1)C2,–,–,225,–,–
O=C(Nc1cccc(C(=O)O)c1)/C(=C/c1ccc2c(c1)OCO2)NC(=O)c1cccc(Br)c1,–,–,–,–,–
Cc1ccc2nsnc2c1S(=O)(=O)N1CCN(C)CC1,–,–,–,–,–
CCN(Cc1nc2cc(Cl)ccc2c(=O)[nH]1)C(=O)c1ccc(C)c(NC(=O)c2ccco2)c1,–,–,–,–,–
COc1cccc(C(=O)Nc2ccc(NC(=O)c3cc4ccccc4o3)c(OC)c2)c1,–,–,–,–,–
CCSc1ccccc1C(=O)N1CCN(c2ccccc2F)CC1,–,–,–,–,–
COc1ccc(NC(=O)NC23CC4CC(CC(C4)C2)C3)cc1OC,–,·,283[may fluoresce violet],16[may fluoresce violet],?
COc1cccc(C(c2c(N)n(C)c(=O)n(C)c2=O)C(C)[N+](=O)[O-])c1 (stereo unspecified),–,–,–,–,–
Cc1nn2c(NCc3ccccn3)cc(C(C)C)nc2c1-c1ccccc1,–,–,–,–,–
N#CC(C(=O)NCc1ccccc1)c1nc2ccccc2nc1N1CCCC1 (stereo unspecified),–,–,218,–,–
Cn1cnnc1SCc1ccc(C(=O)n2ncc(C#N)c2N)cc1,–,?,302.9[may fluoresce violet],23.4[may fluoresce violet],·
O=C(COC(=O)CCS(=O)(=O)c1ccccc1)NC(=O)c1ccc(OC(F)F)cc1,–,–,–,–,–
CC(=O)c1cc2c(cc1NS(=O)(=O)c1ccccc1Br)OCO2,–,–,608[may fluoresce violet],–,?
O=C1NC(=O)C(=O)N1,–,–,–,–,–
Nc1ccc2c(c1)C(=O)C(=O)c1ccccc1-2,189.4,–,–,–,–
Cn1c(=O)c2c(nc(Br)n2Cc2ccccc2Cl)n(C)c1=O,–,–,–,–,–
Cc1[nH]c2ccccc2c1C(c1ccccn1)N1CCC(C(N)=O)CC1 (stereo unspecified),150,–,–,–,–
Cc1nc2ccccc2n1/N=C/c1ccc([N+](=O)[O-])s1,–,–,–,–,–
CS(=O)(=O)N(CC(=O)N1CCC(C(N)=O)CC1)c1ccc(Oc2ccccc2)cc1,–,?,255.3[may fluoresce violet],44.8[may fluoresce violet],?
NC(=O)c1cccc(-c2noc(-c3ccccc3F)n2)c1,–,–,203[may fluoresce violet],–,?
O=C(Nc1ccc(Cl)cc1Cl)c1ccc2c(c1)OCCO2,–,–,–,–,–
CCCOc1ccc(-c2c(C(=O)N/N=C/C3CCCCC3)nnn2-c2nonc2N)cc1,–,?,–,27[may fluoresce violet],?
Cc1c(OC(C)C(=O)NCCN2CCOCC2)ccc2c(-c3ccccc3)cc(=O)oc12 (stereo unspecified),–,–,–,–,–
SMILES,LAP4 TOR yeast,AGP1-GFP MLPCN,MEP2-GFP yeast,RPL19A-GFP yeast,CIT2 TOR yeast
COc1ccc2nc(C)c(C(N)=O)cc2c1,?,?,?,?,–
COc1ccc(C2CC(c3ccccc3)=NN2S(=O)(=O)c2ccccc2)cc1 (stereo unspecified),191.4,–,235.1,–,–
O=C(c1cccc(F)c1)N1CCC(N2CCOCC2)CC1,–,–,261.8[may fluoresce violet],·,?
C#CC[N+]1(CC#Cc2ccccc2)CCOCC1,–,?,194[may fluoresce violet],38[may fluoresce violet],?
Cc1cc(=O)oc2cc(OC(C)C(=O)NC3CCCC3)ccc12 (stereo unspecified),157,–,193,–,–
Cc1c(NC(=O)c2cc3nc(-c4ccc(Cl)cc4)cc(C(F)(F)F)n3n2)c(=O)n(-c2ccccc2)n1C,–,–,–,46.4[may fluoresce violet],–
CCOc1ccc(C(=O)NCC2(c3ccccc3)CCOCC2)cc1,–,–,–,–,–
